Tau fluor cs: counter-screen for tau fibril formation inhibitors. tau K18 P301L Alexa594 fluorescence, heparin fibrillization. Potency, µM (titrated, usually from 57.7 µM), for inactives: top-dose activity change, negative = decrease. AID 1463. hit rate 0.93% among 280,000; also: nearly all actives have a fitted effect of over 55% in size
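Human tau K18 P301L (15 uM unlabeled, 0.24 uM Alexa 594-labeled) in 100 mM sodium acetate pH 7 with 20 uM heparin, 6 hr at 37 C. ThT 30 uM added, 1 hr ambient; Alexa 594 FP and total fluorescence read at 555/632 nm.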
KDM4E inh: JMJD2E (human) inhibition. B2RXH2. JMJD2E catalytic domain, FDH-coupled NADH fluorescence (FDH is formaldehyde dehydrogenase). Potency, µM (doses to about 57.1 µM), without a hit: at the highest dose activity change, negative = inhibition, actives largely listed as inhibitors. hit rate 1.6% among 230,000. AID 2147; active = well fitted inhibition curve with a large enough effect, not every such curve was filed as active; inconclusive = small, poorly fitted or top-dose-only effect, or another doubt; inactive = no such curve, though single readings can be large or run the other way;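 also: 0% = wells with enzyme and -100% = buffer wells without enzyme; nearly all actives have a fitted effect of over 50% in size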
TRb SRC2 PPI: disrupts binding of human TR beta to SRC2; P10828; TRbeta-SRC2 peptide binding, fluorescence polarization; receptor liganded with 1 µM T3; Potency, µM (titrated, usually from 106 µM), for inactives: at the highest dose activity change, negative = inhibition, most hits filed as inhibitors; hit rate 0.065% among 280,000; AID 1469;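 also: plate controls were bound peptide for no effect and peptide without receptor for full effect; nearly all actives have a fitted effect of over 50% in size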
Target sequence (P10828 whole entry, looked up): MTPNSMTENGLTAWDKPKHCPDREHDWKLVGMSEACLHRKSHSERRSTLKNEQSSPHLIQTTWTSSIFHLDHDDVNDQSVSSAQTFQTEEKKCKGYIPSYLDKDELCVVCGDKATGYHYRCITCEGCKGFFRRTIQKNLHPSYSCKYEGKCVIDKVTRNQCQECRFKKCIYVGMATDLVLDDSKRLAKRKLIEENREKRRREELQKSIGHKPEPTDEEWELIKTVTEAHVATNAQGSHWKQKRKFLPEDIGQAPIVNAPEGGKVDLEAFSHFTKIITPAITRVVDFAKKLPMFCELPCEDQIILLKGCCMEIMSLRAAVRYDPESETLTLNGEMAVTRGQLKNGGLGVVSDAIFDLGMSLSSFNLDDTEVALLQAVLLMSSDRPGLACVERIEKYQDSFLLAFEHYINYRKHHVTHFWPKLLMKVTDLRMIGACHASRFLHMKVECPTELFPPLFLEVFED
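Quantitative HTS by FP: 0.6 uM TRb LBD, 20 nM labeled SRC2 20-mer, 1 uM T3, 5% DMSO; 5 hr ambient incubation; % activity per concentration and potencies from concentration series.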
Tau FP inhib: inhibitors of human tau fibril formation | P10636 | K18 P301L tau heparin fibrillization, Alexa594 FP, 6 h | Potency, µM (highest dose often 57.7 µM), for the others: at the highest dose activity, negative = inhibition, most hits filed as inhibitors | hit rate 0.39% among 280,000 | AID 1468; also: nearly all actives have a fitted effect of over 55% in size
Target sequence (P10636 561-689 P618L limits assumed): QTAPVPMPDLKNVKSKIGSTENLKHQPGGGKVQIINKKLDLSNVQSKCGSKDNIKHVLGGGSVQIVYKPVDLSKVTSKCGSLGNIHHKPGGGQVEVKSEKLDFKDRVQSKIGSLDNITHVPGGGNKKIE
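Recombinant K18 P301L […], labeled with Alexa 594 at 0.24 uM over 15 uM unlabeled; heparin inducer 20 uM final; 37 C, 6 hr; FP endpoint.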
Tau fibril ThT: tau fibrillization inhibition (ThT binding). recombinant tau K18 P301L, heparin-induced fibrillization, ThT fluorescence. Potency, µM (top dose mostly 57.4 µM), for inactives: top-dose activity, negative = inhibition, hits mostly inhibitors. hit rate 2.1% among 270,000; also: nearly all actives have a fitted effect of over 55% in size
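ThT emission at 510 nm, taken 1 hr after adding 30 uM dye, quantifies aggregates formed when 20 uM heparin acts on human tau K18 P301L for 6 hr at 37 C.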
TR SRC2 fluor cs: alters Texas Red total fluorescence, flagging assay interference; Potency, µM (highest dose often 106 µM), without a hit: at the highest dose fluorescence change, negative = quenching; TRb/SRC2 Texas Red total fluorescence interference; hit rate 0.29% among 280,000; active = well fitted curve in either direction with a large enough effect; inconclusive = small, poorly fitted or top-dose-only effect
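Human TRb ligand-binding domain at 0.6 uM with 20 nM Texas Red SRC2 peptide in Tris buffer containing 1 uM T3 and 5% DMSO, incubated with compound 5 h at ambient temperature. Total fluorescence (555/632 nm) calculated as parallel + 2 × perpendicular.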
* = called active by the depositor; ? = inconclusive; . = no result given; [ ] = another dose, or the depositor's remark. Rows were chosen to be rich in hits. Some 3.5% of all compounds tested hit in one or more screens of this group. Unless noted, calls follow the shape of the dose curve; as a rule, active = well fitted curve in the direction sought with a large enough effect; inconclusive = small, poorly fitted or top-dose-only effect, or another doubt; inactive = no such curve, though single readings can be large; an effect the other way counts as inactive or inconclusive. Unless noted, % is scaled to controls: 0 for no effect and ±100 for the full control effect; potency is read from the fitted curve at half-maximal effect.

SMILES	Tau fluor cs	KDM4E inh	TRb SRC2 PPI	Tau FP inhib	Tau fibril ThT	TR SRC2 fluor cs
Cc1cc(-c2ccccc2)nc(N/N=C/c2ccc([N+](=O)[O-])cc2)n1	?	-4.7%	-4.7%	-12.4%	7.08µM*	-2.7%
Cc1ccc(Cc2c(C)nc3nc(SCC(=O)NC4CCC(C)CC4)nn3c2C)cc1 (configuration not stated)	3.7%	.	0.9%	11.3%	-0.3%	0.1%
COc1cc(C2NC(=O)c3c(sc4c3CCN(C)C4)N2)ccc1OC(=O)c1ccccc1 (configuration not stated)	-13.7%	.	5.6%	-6.3%	12.6µM*	6.3%
O=C(NC1CCCCCC1)c1ccc2c(c1)sc1nc(-c3ccc(F)cc3)cn12	-23.7%	.	-12.1%	-2.2%	?	1µM*[quencher]
Oc1ccc(COCc2ccccc2)c2cccnc12	-26.9%	?	-0.2%	-9.0%	?	-2.3%
O=C(C1CCC1)N1CCC(c2nc3c(nnn3Cc3c(F)cccc3Cl)c(=O)[nH]2)CC1	6.3%	-3.8%	0.4%	-1.9%	5.9%	-3.7%
CCCC/C(O)=N\S(=O)(=O)c1ccc(N=NN(C)C)cc1	-5.8%	8.91µM*	5.4%	-10.6%	-4.9%	-4.5%
CC(C)COCc1ccc(O)c2ncccc12	-16.6%	20µM*	-3.5%	-3.4%	?	-1.6%
COc1cccc(OCCn2cc(/C=N/NC(=O)c3ccncc3)c3ccccc32)c1	14.1µM*[quencher]	-11.4%	-7.6%	10.4%	?	-2.8%
Cc1cccc(NC(=O)CN2C(=O)N/C(=C/c3cc(C)n(-c4ccncc4)c3C)C2=O)c1	-0.5%	-20.2%	-4.2%	-4.4%	-0.5%	-3.9%
Cc1cc(-c2ccccc2)nc2c(Br)c(=O)[nH]n12	-17.1%	2.5%	-1.7%	?	10µM*	-1.2%
Oc1ccc(/C=N/Nc2cccc3cccnc23)c(O)c1	7.94µM*[quencher]	-23.4%	-6.1%	8.7%	6.31µM*	-12.6%
Cc1ccccc1Nc1c(-c2ccccn2)nc2ccccn12	-28.8%	?	10.4%	3.4%	-17.9%	0.2%
Cc1cccc(NC(=O)c2ccc(Cl)c(NC(=O)c3ccncc3)c2)c1C	-8.5%	-1.2%	-5.2%	0.8%	-4.9%	-4.9%
CC1=C(c2ccc(C)c(C)c2)S(=O)(=O)N=C1N1CCC(C(=O)N2CCCCC2)CC1	-7.1%	.	-20.1%	-5.4%	?	562µM*[quencher]
COCCCNC(=O)CSC1=Nc2ccccc2C2=NC(CCC(=O)NCc3ccc(OC)cc3)C(=O)N12 (configuration not stated)	-9.9%	.	1.7%	-4.2%	5.9%	-0.8%
O=C(NCc1nc2ccccc2[nH]1)c1cccc(S(=O)(=O)N2CCCCC2)c1	2.5%	0.2%	-2.7%	4.6%	4.7%	0.2%
O=C(CN1C(=O)C2CCCN2c2ncc(Cl)cc21)NCc1ccc2c(c1)OCO2 (configuration not stated)	-1.7%	14.1µM*	6.2%	-1.9%	-8.8%	-4.2%
C(=N\Nc1nc(Nc2ccccc2)nc(N2CCOCC2)n1)/c1c[nH]c2ccccc12	?	-0.8%	-6.8%	?	?	-9.8%
N#C/C(=C\c1cc2ccccc2nc1N1CCOCC1)C(=O)Nc1ccc(N2CCOCC2)cc1	?	14.9%	2.3%	-5.6%	14.1µM*	0.4%
CS(=O)(=O)c1ncc(Cl)c(C(=O)Nc2ccc(N3CCOCC3)cc2)n1	?	-9.5%	-16.3%	?	3.16µM*	-1.2%
COc1ccccc1C1CCN(c2ccc(CO)cc2[N+](=O)[O-])CC1	?	-27.6%	0.6%	-0.7%	14.1µM*	-2.2%
CN(CC(=O)Nc1ccccn1)S(=O)(=O)c1ccc(Cl)cc1	1.5%	1.2%	6.4%	-0.5%	-0.8%	-1.3%
COc1cc(CNc2ccc(N3CCCC3)cc2)ccc1OCc1ccccc1	?	6.31µM*	-22.6%	?	5.01µM*	19.9%
O=C(CS(=O)(=O)Cc1ccccc1)N1CCN(c2cccc(C(F)(F)F)c2)CC1	-8.4%	-2.8%	6.7%	6.9%	-7.7%	1.9%
SMILES	Tau fluor cs	KDM4E inh	TRb SRC2 PPI	Tau FP inhib	Tau fibril ThT	TR SRC2 fluor cs
CCC1CCc2c(sc3ncnc(N4CCOCC4)c23)C1 (configuration not stated)	2.6%	?	-17.4%	-4.3%	4.8%	0.2%
CCOc1ccc(C2C(C(=O)C3CC3)N3C=C(C#N)C=CC3C2(C#N)C#N)cc1 (configuration not stated)	-23.6%	?	7.4%	?	15.8µM*	4.5%
O=C(c1ccc2c3c(cccc13)CC2)C1CCCN(Cc2cccnc2)C1 (configuration not stated)	-9.5%	?	1.0%	-1.1%	-14.1%	-0.9%
CCOC(=O)C1=C(c2ccccc2)N=c2s/c(=C\c3ccco3)c(=O)n2C1c1cccs1 (configuration not stated)	?	12.6µM*	-2.8%	?	?	-1.5%
NNC(=O)Nc1cccc(C(F)(F)F)c1	-7.8%	12.0%	-6.7%	-1.8%	-12.7%	-1.2%
CCOC(=O)CC(C#N)c1cn(C)c2ccccc12 (configuration not stated)	-8.5%	-6.9%	-0.5%	7.4%	-12.7%	1.1%
COC(=O)c1cc(-c2ccc(S(=O)(=O)N3CCCC(C)C3)cc2)c(C(F)(F)F)s1 (configuration not stated)	-10.1%	-7.3%	-0.1%	5.2%	-3.9%	-1.9%
Cc1ccc(NC2c3ncccc3C(=O)N2c2ccccc2C)cc1C (configuration not stated)	-6.3%	14.1µM*	5.9%	3.1%	?	1.2%
Cc1ccc(C(=O)N/C(=C/c2ccco2)C(=O)NCC2CCCO2)cc1 (configuration not stated)	-2.5%	-15.6%	7.4%	1.8%	-4.9%	0.3%
CCCCC1=CC2=CC(=O)C(C)(OC(=O)CC)C(=O)C2=CN1Cc1ccccc1 (configuration not stated)	-6.4%[11.6 µM]	?	6.8%[11.2 µM]	-3.7%[11.6 µM]	?	-3.8%[11.2 µM]
CCOC(=O)C1CCCN(C(=O)c2cc3ccccc3oc2=O)C1 (configuration not stated)	-7.6%	-10.1%	0.2%	3.2%	-4.5%	-3.7%
Cc1cccc(NC(=O)CN2C(=O)c3cccc4cccc2c34)c1C	4.9%	.	2.9%	-2.4%	5.9%	6.4%
N#CC(C#N)=C1C=CC=CN1/C(=C\c1ccco1)C(=O)c1ccc(Br)cc1	-27.7%	-5.4%	-2.8%	?	11.2µM*	3.0%
CCOC(=O)c1cnc2c(C)cc(C)cc2c1Nc1ccc(S(=O)(=O)Nc2ncccn2)cc1	3.2%	2.9%	-12.5%[53 µM]	6.1%	2.5%	35.5µM*[quencher]
CCN(CC)S(=O)(=O)c1ccc(C(=O)Nc2cccc(C)c2)cc1	-27.9%	-2.1%	-2.4%	?	-4.0%	0.5%
COc1cccc(NC(=O)c2ccc3[nH]c(C)cc(=O)c3c2)c1	-3.1%	.	7.0%	3.7%	-2.7%	-1.6%
COc1ccc(C(=O)/C(=C\c2ccco2)N2C=CC=CC2=C(C#N)C#N)cc1	?	?	0.2%	?	12.6µM*	-4.8%
Cc1csc(NC(=O)c2cc(C)nc3ccccc23)n1	-6.8%	3.4%	-12.8%	4.4%	-3.4%	-2.6%
Cc1ccc(C)c(N2CCN(c3ncnc4c3nc3n4CCCCC3)CC2)c1	-10.3%	.	11.3%	11.6%	-14.9%	4.2%

Compound activity: PubChem BioAssay, National Center for Advancing Translational Sciences (NCATS)
